Among all 3,200 compounds or so, about 110 (3.4%) showed an effect of 50% or more. The sample as a whole holds a higher share of strong results than the screen did.
System: T1, V. cholerae SAD30
T1 construct: SAD30
Design: species or system S. aureus MSSA476 (TSB) or V. cholerae SAD30 (LB); 384-well bacterial growth screen at 25 uM, OD600 relative to DMSO control
Conditions: relative growth, OD600, LB; 25 µM; inhibitor

SMILES | % of control remaining [%]
O=C(CCl)c1ccc(O)cc1O [10-C14, 2-chloro-1-(2,4-dihydroxyphenyl)ethan-1-one] | 100.682
Cc1ccc(C=C(C#N)C(=O)Nc2ccccc2C)cc1 [8-G16, 2-cyano-N-(2-methylphenyl)-3-(4-methylphenyl)prop-2-enamide] | 72.8076
COc1ccccc1NC(=O)C(C)Cl (stereo not drawn) [5-L20, 2-chloro-N-(2-methoxyphenyl)propanamide] | 97.5097
C=CC(=O)Nc1cccc(-c2cn(C)nn2)c1 [1-K14, N-[3-(1-methyl-1H-1,2,3-triazol-4-yl)phenyl]prop-2-enamide] | 83.4081
Cc1cc(=O)[nH]c(-c2cccc(NC(=O)C(C#N)=Cc3ccco3)c2)n1 [8-B10, 2-cyano-3-(furan-2-yl)-N-[3-(4-methyl-6-oxo-1,6-dihydropyrimidin-2-yl)phenyl]prop-2-enamide] | 79.4697
CC(Cl)C(=O)N1Cc2ccccc2OCC1C (stereo not drawn) [7-F11, 2-chloro-1-(3-methyl-2,3,4,5-tetrahydro-1,4-benzoxazepin-4-yl)propan-1-one] | 75.731
O=C(CCl)NCCc1cccc2c1Oc1ccccc1O2 [7-J18, 2-chloro-N-[2-(oxanthren-1-yl)ethyl]acetamide] | 77.317
N#CC(=Cc1cccc2ccccc12)C(=O)NC1CC1 [9-O03, 2-cyano-N-cyclopropyl-3-(naphthalen-1-yl)prop-2-enamide] | 97.2808
COc1cc([N+](=O)[O-])ccc1NC(=O)C(C)Cl (stereo not drawn) [4-K12, 2-chloro-N-(2-methoxy-4-nitrophenyl)propanamide] | 93.5087
CC(C)Oc1ccc2[nH]cc(C(=O)CCl)c2c1 [10-E03, 2-chloro-1-[5-(propan-2-yloxy)-1H-indol-3-yl]ethan-1-one] | 105.669
CCN(CC)S(=O)(=O)c1cccc(NC(=O)CCl)c1 [4-M07, 2-chloro-N-[3-(diethylsulfamoyl)phenyl]acetamide] | 105.931
N#CC(=Cc1ccccc1Cl)C(=O)Nc1cccc2ncccc12 [8-C15, 3-(2-chlorophenyl)-2-cyano-N-(quinolin-5-yl)prop-2-enamide] | 75.9347
C=CC(=O)N1CCC(C(=O)Nc2ccccc2NS(C)(=O)=O)CC1 [3-C06, N-(2-methanesulfonamidophenyl)-1-(prop-2-enoyl)piperidine-4-carboxamide] | 107.793
C=CC(=O)N1CCCC(CS(=O)(=O)NC)C1 (stereo not drawn) [2-E18, N-methyl-1-[1-(prop-2-enoyl)piperidin-3-yl]methanesulfonamide] | 95.4453
O=C(CCl)N1N=C(c2cccs2)CC1c1cccc(O)c1 (stereo not drawn) [6-L04, 2-chloro-1-[5-(3-hydroxyphenyl)-3-(thiophen-2-yl)-4,5-dihydro-1H-pyrazol-1-yl]ethan-1-one] | 102.076
Cc1cc(C(=O)CCl)c(C)n1-c1ccccn1 [10-C16, 2-chloro-1-[2,5-dimethyl-1-(pyridin-2-yl)-1H-pyrrol-3-yl]ethan-1-one] | 41.1455
O=C(CCl)Cc1cccc(F)c1 [10-C11, 1-chloro-3-(3-fluorophenyl)propan-2-one] | 7.637
CS(=O)(=O)c1ccc(C(=O)CCl)cc1 [10-I13, 2-chloro-1-(4-methanesulfonylphenyl)ethan-1-one] | 0
Cc1cccc2nc(C3CCN(C(=O)C(C)Cl)CC3)oc12 (stereo not drawn) [7-M12, 2-chloro-1-[4-(7-methyl-1,3-benzoxazol-2-yl)piperidin-1-yl]propan-1-one] | 63.8361
CN1c2ccccc2C(NC(=O)CCl)CS1(=O)=O (stereo not drawn) [7-L04, 2-chloro-N-(1-methyl-2,2-dioxo-3,4-dihydro-1H-2lambda6,1-benzothiazin-4-yl)acetamide] | 88.9476
N#CC(=Cc1ccc([N+](=O)[O-])o1)C(=O)NCc1ccco1 [8-I17, 2-cyano-N-[(furan-2-yl)methyl]-3-(5-nitrofuran-2-yl)prop-2-enamide] | -0.06798
CCCn1c(C)cc(C=C(C#N)C(=O)Nc2ccc3c(c2)OCO3)c1C [9-G07, N-(1,3-dioxaindan-5-yl)-2-cyano-3-(2,5-dimethyl-1-propyl-1H-pyrrol-3-yl)prop-2-enamide] | 88.5792
COc1ccc([N+](=O)[O-])cc1NC(=O)CCl [4-P17, 2-chloro-N-(2-methoxy-5-nitrophenyl)acetamide] | 111.969
O=C(CCl)Nc1cc(C(F)(F)F)ccc1Cl [4-J04, 2-chloro-N-[2-chloro-5-(trifluoromethyl)phenyl]acetamide] | 111.106

SMILES | % of control remaining [%]
CC(Cl)C(=O)Nc1cc([N+](=O)[O-])ccc1Cl (stereo not drawn) [6-I14, 2-chloro-N-(2-chloro-5-nitrophenyl)propanamide] | 87.6671
CC(Cl)C(=O)N1CCn2c(C#N)ccc2C1C (stereo not drawn) [6-F22, 2-(2-chloropropanoyl)-1-methyl-1H,2H,3H,4H-pyrrolo[1,2-a]pyrazine-6-carbonitrile] | 96.0091
O=C1C=CC(=O)N1c1cc([N+](=O)[O-])ccc1Cl [10-H15, 1-(2-chloro-5-nitrophenyl)-2,5-dihydro-1H-pyrrole-2,5-dione] | 28.2096
COc1cc(Cl)c(C)cc1NC(=O)C(C)Cl (stereo not drawn) [6-C15, 2-chloro-N-(4-chloro-2-methoxy-5-methylphenyl)propanamide] | 86.6054
N#CC(=Cc1ccsc1)C(=O)Nc1ccccc1Cl [9-O05, N-(2-chlorophenyl)-2-cyano-3-(thiophen-3-yl)prop-2-enamide] | 98.9123
Cc1cccc(N2C(=O)C=CC2=O)c1C [10-H05, 1-(2,3-dimethylphenyl)-2,5-dihydro-1H-pyrrole-2,5-dione] | 27.1186
O=C(O)C(c1ccccc1)N1C(=O)C=CC1=O (stereo not drawn) [10-E21, 2-(2,5-dioxo-2,5-dihydro-1H-pyrrol-1-yl)-2-phenylacetic acid] | 103.487
CC(Cl)C(=O)N1N=C(c2ccc(Cl)cc2)CC1c1ccco1 (stereo not drawn) [5-H18, 2-chloro-1-[3-(4-chlorophenyl)-5-(furan-2-yl)-4,5-dihydro-1H-pyrazol-1-yl]propan-1-one] | 49.4273
COc1ccc(Cl)cc1NC(=O)C(C)Cl (stereo not drawn) [6-G16, 2-chloro-N-(5-chloro-2-methoxyphenyl)propanamide] | 89.3355
COc1ccc(NC(=O)C(C#N)=Cc2cnc3c(C)cccn23)cc1 [9-L03, 2-cyano-N-(4-methoxyphenyl)-3-{8-methylimidazo[1,2-a]pyridin-3-yl}prop-2-enamide] | 95.7852
CC(NC(=O)CCl)C(=O)N1CCCCC1C (stereo not drawn) [5-M06, 2-chloro-N-[1-(2-methylpiperidin-1-yl)-1-oxopropan-2-yl]acetamide] | 96.6691
C=CC(=O)NCCCc1conc1C [2-N13, N-[3-(3-methyl-1,2-oxazol-4-yl)propyl]prop-2-enamide] | 87.88
N#Cc1ccccc1N1C(=O)C=CC1=O [10-B13, 2-(2,5-dioxo-2,5-dihydro-1H-pyrrol-1-yl)benzonitrile] | 22.7547
C[C@H](NC(=O)CCl)C(=O)N1CCCCC1 [7-L14, 2-chloro-N-[(2S)-1-oxo-1-(piperidin-1-yl)propan-2-yl]acetamide] | 80.489
CC(Cl)C(=O)Nc1ccc2c(c1)CCC2 (stereo not drawn) [5-C19, 2-chloro-N-(2,3-dihydro-1H-inden-5-yl)propanamide] | 86.9181
O=C1C=CC(=O)N1c1ccc(OC(F)F)cc1 [10-P11, 1-[4-(difluoromethoxy)phenyl]-2,5-dihydro-1H-pyrrole-2,5-dione] | 36.7816
NC(=O)COc1ccc(C(=O)CCl)cc1 [10-M07, 2-[4-(2-chloroacetyl)phenoxy]acetamide] | 49.25
COc1cccc(N2C(=O)C=CC2=O)c1 [10-K03, 1-(3-methoxyphenyl)-2,5-dihydro-1H-pyrrole-2,5-dione] | 23.8457
N#CC(=Cc1ccc(-c2ccccc2Cl)o1)C(=O)N1CCCCC1 [8-F20, 3-[5-(2-chlorophenyl)furan-2-yl]-2-(piperidine-1-carbonyl)prop-2-enenitrile] | 64.378
O=C(CCl)c1cn(-c2cccc(C(F)(F)F)c2)nn1 [10-C09, 2-chloro-1-{1-[3-(trifluoromethyl)phenyl]-1H-1,2,3-triazol-4-yl}ethan-1-one] | 24.9367
Cc1cc(C(=O)CCl)c(C)n1C(C)c1ccccc1 (stereo not drawn) [10-P17, 2-chloro-1-[2,5-dimethyl-1-(1-phenylethyl)-1H-pyrrol-3-yl]ethan-1-one] | 96.4738
C=CC(=O)NC1CN(S(=O)(=O)c2ccc3c(c2)OCCO3)C1 [2-E11, N-[1-(2,3-dihydro-1,4-benzodioxine-6-sulfonyl)azetidin-3-yl]prop-2-enamide] | 95.7541
C=CC(=O)N1CCC(C(=O)NC[C@H]2C[C@@H](O)C2)(c2ccccc2)CC1 [3-O04, 4-phenyl-1-(prop-2-enoyl)-N-{[(1s,3s)-3-hydroxycyclobutyl]methyl}piperidine-4-carboxamide] | 105.852
Cc1ccccc1-n1c(C)cc(C(=O)CCl)c1C [10-H20, 2-chloro-1-[2,5-dimethyl-1-(2-methylphenyl)-1H-pyrrol-3-yl]ethan-1-one] | 100.526

— paper PMC11995724, “Antibiotic target discovery by integrated phenotypic and activity-based profiling of electrophilic fragments” (Cell chemical biology, 2025)
